# Experimental data published in article PMC10726135, “HNF4α isoforms regulate the circadian balance between carbohydrate and lipid metabolism in the liver”.
# Over roughly 18,000 sequences, “log2 normalized intensity” has its median near 0.39; the highest 2% begin near 6.6. The list comes from a sample in which the highest values are over-represented; it also holds similar and randomly drawn sequences.
# Target: T1, HNF4alpha2 (COS-7 nuclear extract) (Homo sapiens, UniProt P41235 1-474)
# T1 sequence: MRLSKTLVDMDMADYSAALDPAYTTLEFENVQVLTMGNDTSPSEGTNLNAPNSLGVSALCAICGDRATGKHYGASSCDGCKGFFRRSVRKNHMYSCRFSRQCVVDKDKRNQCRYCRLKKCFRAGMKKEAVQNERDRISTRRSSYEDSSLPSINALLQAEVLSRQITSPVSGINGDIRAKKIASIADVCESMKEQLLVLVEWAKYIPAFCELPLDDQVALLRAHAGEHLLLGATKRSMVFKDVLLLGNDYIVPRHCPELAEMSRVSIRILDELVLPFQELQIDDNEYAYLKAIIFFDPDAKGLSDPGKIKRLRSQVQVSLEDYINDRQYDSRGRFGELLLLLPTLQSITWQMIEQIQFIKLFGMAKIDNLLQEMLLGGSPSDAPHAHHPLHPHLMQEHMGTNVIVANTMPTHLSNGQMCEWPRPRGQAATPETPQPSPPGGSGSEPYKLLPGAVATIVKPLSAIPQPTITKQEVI
# Test: protein-binding microarray; COS-7 nuclear extract on double-stranded Agilent 4x180k PBM; binding buffer, salt, pH and temperature not given in the material; high values mean tight binding
# Settings: chain copies: 2; label: 3' end of strand 1 on the slide; dsDNA, one strand shown
# Outline: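 Using CaPO4, COS-7 cells were transiently transfected with a human HNF4α isoform expression vector, and their nuclear extracts were applied to a custom Agilent SurePrint G3 4x180k double-stranded oligonucleotide array (~60 nt; ~44,000 test sequences in quadruplicate). Bound HNF4α was imaged at 2-µm resolution with an Agilent G2565CA scanner. Agilent software supplied the background-corrected, normalized gProcessedSignal that serves as the binding signal.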
row,Sequence,binding signal [log2 normalized intensity]
1,TGCCCTTGACTTTTTGTGGGGGCAGATGTTGCCTAGGGAGATTAGAGTATCGGTCGA,1.86
2,AAAGCCTAGGCTCCAGGGCACTGCCCTTTGGCCTAGGGAGATTAGAGTATCGGTCGA,3
3,GGGAAGCAGTGAGGGTGGGTTCAAAGGTCAGCCTAGGGAGATTAGAGTATCGGTCGA,8.24
4,TCTTGGAATGTTGAACCTTTCTTTGTCTTTGCCTAGGGAGATTAGAGTATCGGTCGA,2.24
5,TGTCGTTTGCTTAGTCTTATCTGAGGTGCCGCCTAGGGAGATTAGAGTATCGGTCGA,0.932
6,TTTCTCTTTTGACCTTTGGACTTTCACATTGCCTAGGGAGATTAGAGTATCGGTCGA,10.5
7,CTTCTTTGCTTAAGCATAGCAAAAGTGACCGCCTAGGGAGATTAGAGTATCGGTCGA,2.7
8,TACCCCTGTGGTTGACCTTTAGTCTCTAGCGCCTAGGGAGATTAGAGTATCGGTCGA,6.48
9,GAGCACTCATTCCTATTCGGTGCTGACCTTGCCTAGGGAGATTAGAGTATCGGTCGA,3.47
10,TCCCTTTAGTGGAGTATAGGAACATGAACTGCCTAGGGAGATTAGAGTATCGGTCGA,1.96
11,GTGCTCTGGGTCTGTCCTTTGTGTTTATGGGCCTAGGGAGATTAGAGTATCGGTCGA,2.66
12,CACCCCCATGCAAGTTCCCACAGAGCCCACGCCTAGGGAGATTAGAGTATCGGTCGA,4.54
13,CTCCTGACCTTTGGACTTGATAGAGTTTAAGCCTAGGGAGATTAGAGTATCGGTCGA,7.57
14,TCAGATAGCTTTAGCCGGACTTTGTCCTTTGCCTAGGGAGATTAGAGTATCGGTCGA,7.78
15,GTAAACTCCCTTTGATGCGGTCAGAGTTCAGCCTAGGGAGATTAGAGTATCGGTCGA,3.08
16,ACCTTTGCCCTGGATCTTGAAGCAGAAAACGCCTAGGGAGATTAGAGTATCGGTCGA,1.58
17,AAGCAAACAAAACACGGACTTTGAAGCTCCGCCTAGGGAGATTAGAGTATCGGTCGA,1.95
18,TGACCTTTGCATTCTTACCCAAGCCCCAAAGCCTAGGGAGATTAGAGTATCGGTCGA,3.73
19,TTGGGTCACAATCACAAATGCCTTCAGGGGGCCTAGGGAGATTAGAGTATCGGTCGA,0.838
20,AAGACTTTGGACTTTGGACCTGAGGCTTTTGCCTAGGGAGATTAGAGTATCGGTCGA,9.84
21,ACTTTGACCTTGGCACTGAAGAATGTCTAAGCCTAGGGAGATTAGAGTATCGGTCGA,1.8
22,TCCCTTCCCCCCTCCTCATTGAGAGTTTTAGCCTAGGGAGATTAGAGTATCGGTCGA,4.2

row,Sequence,binding signal [log2 normalized intensity]
1,CTCCAAACATCTTTGGTATGGACTGATATTGCCTAGGGAGATTAGAGTATCGGTCGA,1.5
2,GTTCTATGGGATGACCTTTGAGCAATAGGAGCCTAGGGAGATTAGAGTATCGGTCGA,5.15
3,AGTATATTGGCTTGGCTGTGTCCCTTGACCGCCTAGGGAGATTAGAGTATCGGTCGA,3.04
4,AGGCCTGGAACCTGTCTGACAGGATGAATTGCCTAGGGAGATTAGAGTATCGGTCGA,-0.627
5,GTCAGAGTGCTGCATGCAAAAAGGCTGACCGCCTAGGGAGATTAGAGTATCGGTCGA,1.41
6,CCCTCCCCTCCCCCCACTCAAAATAGGAGTGCCTAGGGAGATTAGAGTATCGGTCGA,4.52
7,CCCTTTGACCTCTGCTTCCTGCTACAGAGCGCCTAGGGAGATTAGAGTATCGGTCGA,1.87
8,GGATAATGTGCCCTTTGTACCTGGGGCAAAGCCTAGGGAGATTAGAGTATCGGTCGA,5.03
9,ATGGCCAGCCTTTGGACTTTGAACTGCAACGCCTAGGGAGATTAGAGTATCGGTCGA,9.66
10,ATCTCCAGATAAGACTTTGGACTTTGGACCGCCTAGGGAGATTAGAGTATCGGTCGA,11.6
11,ACACCAGGCCCTCGGCATCATGCCCTTTGGGCCTAGGGAGATTAGAGTATCGGTCGA,3.91
12,CCGCGACAAGCGTCGCTGAGTGGAGGCCCAGCCTAGGGAGATTAGAGTATCGGTCGA,-0.847
13,AAGAGCCAAAATGTGTTAGGCAAGCAAACTGCCTAGGGAGATTAGAGTATCGGTCGA,-0.953
14,CCCCCCACCCCACACACACACAGCATTCCAGCCTAGGGAGATTAGAGTATCGGTCGA,5.05
15,AGCAAAGGTCATCCTGGGCTACCGATATGAGCCTAGGGAGATTAGAGTATCGGTCGA,0.737
16,TCTGTTTGATTCCATGCTGATAATGGAATTGCCTAGGGAGATTAGAGTATCGGTCGA,0.756
17,CAAGGGTCAGTTCATTAAAAAAAAAAAAAAGCCTAGGGAGATTAGAGTATCGGTCGA,1.19
18,GTGGGTGCCAAACAAAAAGGGCAAAGGTCAGCCTAGGGAGATTAGAGTATCGGTCGA,8.12
19,TGCATGCAAAAAGGCTGACCTTTGACTCTCGCCTAGGGAGATTAGAGTATCGGTCGA,7.57
20,CAGCCTGGAGGAGGGCGAGGCCGAGCCTCAGCCTAGGGAGATTAGAGTATCGGTCGA,-0.906
21,CTAAGCAGGCACATTCCAGGACCTTTGCTCGCCTAGGGAGATTAGAGTATCGGTCGA,4.08
22,ACTTTGAGGTGTTCTCTGGGGTTAGCCAAAGCCTAGGGAGATTAGAGTATCGGTCGA,1.59

row,Sequence,binding signal [log2 normalized intensity]
1,ATGACCTCTTTTAGTAACTGACTTTAACTTGCCTAGGGAGATTAGAGTATCGGTCGA,1.5
2,GTGCCCTCATAAGAGACTTTGCCCTTTTTTGCCTAGGGAGATTAGAGTATCGGTCGA,5.63
3,CTTTGTAGCACTTTGGACCTCCACTTTGGAGCCTAGGGAGATTAGAGTATCGGTCGA,3.1
4,GTTACCTTGGGGTCAAAGTACATCCCCTAAGCCTAGGGAGATTAGAGTATCGGTCGA,6.4
5,TTCCATTGAAGCAGAGTGTCCCATATCACAGCCTAGGGAGATTAGAGTATCGGTCGA,0.724
6,GGTCTCCTTGCCCCACCCCCCACCCCAGAAGCCTAGGGAGATTAGAGTATCGGTCGA,6.86
7,ACAGCAGTGGACTTTGACCTTGGCACTGAAGCCTAGGGAGATTAGAGTATCGGTCGA,9.07
8,GGAGACCTGAAACTAGACCAAGAAGACTTTGCCTAGGGAGATTAGAGTATCGGTCGA,-0.974
9,AAGATTTATCAGGTCTTTCTTTCAGAACAGGCCTAGGGAGATTAGAGTATCGGTCGA,0.622
10,ATAAGGGGCAGCAAACCTACCTGAACTTTGGCCTAGGGAGATTAGAGTATCGGTCGA,3.07
11,CACCACTAGGAAACTGACCTTTGCTCATGAGCCTAGGGAGATTAGAGTATCGGTCGA,6.73
12,AATTTTCTCTGTATACTTGTCTTATCAGCAGCCTAGGGAGATTAGAGTATCGGTCGA,0.598
13,TGCAGCCCTGCCACTCTTTTTTAGACTTTGGCCTAGGGAGATTAGAGTATCGGTCGA,3.72
14,TCACCAGGATGGGCCATGACCTTTACCCCCGCCTAGGGAGATTAGAGTATCGGTCGA,9.28
15,AACTTCTTATCACTTGGTGGACATGGTTCAGCCTAGGGAGATTAGAGTATCGGTCGA,2.02
16,TGCCCCAGGAATGCCTTTTCTTTCATGTTGGCCTAGGGAGATTAGAGTATCGGTCGA,1.43
17,TGCTTTCTTATCTGGGGGCCATTCCTCTATGCCTAGGGAGATTAGAGTATCGGTCGA,1.1
18,AATGGAAGAATCACAGTGTGGGGCAAATCTGCCTAGGGAGATTAGAGTATCGGTCGA,-0.752
19,ATTTCTGTTGTTGATTTAACATTTGTGATCGCCTAGGGAGATTAGAGTATCGGTCGA,1.92
20,TCTTCAGGCTGGGGCCCCATCGACCTTTGCGCCTAGGGAGATTAGAGTATCGGTCGA,6.79
21,TTGAACCTTGGGTCTGTAATCTCACAACTCGCCTAGGGAGATTAGAGTATCGGTCGA,1.47
22,GTCAAGTAGAGACCTGTCTTCCTGGTGACCGCCTAGGGAGATTAGAGTATCGGTCGA,2.19

row,Sequence,binding signal [log2 normalized intensity]
1,TTAATAGAAGAAAGCCCTTTTTGGAATGTGGCCTAGGGAGATTAGAGTATCGGTCGA,0.655
2,GCTGTCTACTCTGGGGGTCAGCAATGGTAAGCCTAGGGAGATTAGAGTATCGGTCGA,1.8
3,CAGCAGACTCAGAAAAATATGTGGACTTCAGCCTAGGGAGATTAGAGTATCGGTCGA,2.49
4,TGAGACTTTGGACTTTTGAACTAAGGCTGGGCCTAGGGAGATTAGAGTATCGGTCGA,4.72
5,TGGACAACTGTACTTTGGACTGGGGACCTGGCCTAGGGAGATTAGAGTATCGGTCGA,5.1
6,CTTTAGGACTTTGAACCTTGGGTCTGTAATGCCTAGGGAGATTAGAGTATCGGTCGA,6.04
7,GCTGGTTGCCCCTTTGACCCTCGGGCCTCCGCCTAGGGAGATTAGAGTATCGGTCGA,5.62
8,TTGGCTAAAGTCCAAATTCCTTGGAATACAGCCTAGGGAGATTAGAGTATCGGTCGA,3.12
9,GAATTTCATTTTGCTCTTTGTTCAGATACAGCCTAGGGAGATTAGAGTATCGGTCGA,1.33
10,TGACCTTTGTCCTGGCACAACTGGATGGTGGCCTAGGGAGATTAGAGTATCGGTCGA,5
11,TTTGTTGCCTCTTTTCTGCTTTTGGAATTTGCCTAGGGAGATTAGAGTATCGGTCGA,2.71
12,TTTGGAGTTTGACCTGGAGCCAGGGCCTTTGCCTAGGGAGATTAGAGTATCGGTCGA,3.11
13,TTGTACTCAGTATGTGCTGACTGACTCCTGGCCTAGGGAGATTAGAGTATCGGTCGA,0.992
14,TGGCTGGGCCCTGACCTCAAGTGACCTTTGGCCTAGGGAGATTAGAGTATCGGTCGA,7.17
15,GTATTAACATGTAAATATGACCTTTGCTTTGCCTAGGGAGATTAGAGTATCGGTCGA,6.44
16,TCAGCACTGAGAGATTACATTTGACTGAGGGCCTAGGGAGATTAGAGTATCGGTCGA,-0.895
17,CCACATTCTGAGACTAAAGAGTACACAAAGGCCTAGGGAGATTAGAGTATCGGTCGA,-0.922
18,TTCAGCCATTTTATGACCATGAGGTGACGGGCCTAGGGAGATTAGAGTATCGGTCGA,1.6
19,AGATAGCATTCCAAGAGAGCAAAGTGCTTTGCCTAGGGAGATTAGAGTATCGGTCGA,0.587
